Data published in PubChem BioAssay.
Active and inactive are the calls of the source. Unless noted, how the calls were made is not given here.

Legend:
[1] = compound effects on lung adenocarcinoma cell viability – A549, calcein-AM fluorescence, 48 h, basal, profiling panel (AID 1162); settings: higher = more signal; further: test concentration not given here
[2] = compound effects on differentiated 3T3-L1 adipocyte viability – cell-based, 3T3-L1 adipocytes, calcein-AM fluorescence, 48 h, basal, profiling panel (AID 1163); settings: 3T3-L1 adipocytes viability, higher = more signal; further: test concentration not given here
[3] = compound effects on hepatocellular carcinoma cell viability – HepG2, calcein-AM fluorescence, 48 h, basal, profiling panel (AID 1164); settings: higher = more signal; further: test concentration not given here
[4] = compound effects on multiple myeloma cell viability – MM1S, calcein-AM fluorescence, 48 h, basal, profiling panel (AID 1165); settings: higher = more signal;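 further: viability of MM1S multiple myeloma cells under basal unstimulated conditions; test concentration not given here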
[5] = calcein-AM signal in unstimulated myeloma cells – cell-based, calcein-AM fluorescence, 48 h, PK04 Diversity Set, profiling panel (AID 1166); settings: RPMI8226 myeloma viability, higher = more signal;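 further: cells grown under basal conditions without added stimulus; test concentration not given here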
[6] = JC-1 mitochondrial signal, unstimulated HepG2 cells – cell-based, JC-1 fluorescence, 24 h, 100 nL compound, profiling panel (AID 1167); settings: HepG2 mitochondrial potential, higher = more signal; further: test concentration not given here
[7] = JC-1 mitochondrial signal, unstimulated adipocytes – cell-based, JC-1 fluorescence, 3T3-L1 adipocytes, 24 h, 100 nL compound, profiling panel (AID 1168); settings: JC-1 mitochondrial fluorescence, higher = more signal, called active from +8 up or from −8 down; further: test concentration not given here
[8] = JC-1 mitochondrial signal, unstimulated myeloma cells – cell-based, JC-1 fluorescence, RPMI8226, 24 h, 100 nL compound, profiling panel (AID 1169); settings: JC-1 mitochondrial potential fluorescence, higher = more signal; further: test concentration not given here
[9] = JC-1 mitochondrial signal, unstimulated MM1S myeloma – cell-based, JC-1 fluorescence, 24 h, 100 nL compound, profiling panel (AID 1170); settings: MM1S mitochondrial potential, higher = more signal; further: test concentration not given here
[10] = resazurin metabolic signal in A549 cells – cell-based, resazurin fluorescence, 24 h, PK04 Diversity Set, profiling panel (AID 1171); settings: A549 viability, higher = more signal, called active from +8 up or from −8 down; further: test concentration not given here
[11] = resazurin metabolic signal in HepG2 cells – cell-based, resazurin fluorescence, 24 h, PK04 Diversity Set, profiling panel (AID 1172); settings: HepG2 viability, higher = more signal; further: test concentration not given here
[12] = budding yeast growth changes without added modifier – OD600, strain BY4716, 24 h, basal condition, primary screen (AID 1173); settings: S. cerevisiae BY4716 growth, OD600, 24 h; higher = more signal, called active from +8 up or from −8 down
[13] = viability profiling in MM1S myeloma cells – cell-based, resazurin fluorescence, basal, 24 h, PK04 Diversity Set, profiling panel (AID 1174); settings: higher = more signal, called active from +8 up or from −8 down; further: test concentration not given here
[14] = molecular target: Dihydroorotate dehydrogenase (quinone), mitochondrial (Plasmodium falciparum (isolate 3D7)) (UniProt Q08210); test: inhibition of P. falciparum DHODH – biochemical, C-terminal His tag, absorbance 600 nm, primary screen (AID 1175); settings: PfDHODH enzyme, DCIP absorbance 600 nm; higher = more signal, called active from +8 up or from −8 down;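 further: recombinant parasite enzyme with a five histidine tag at its C terminus; test concentration not given here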
Dihydroorotate dehydrogenase (quinone), mitochondrial (Plasmodium falciparum (isolate 3D7)), sequence (Q08210 whole entry, looked up): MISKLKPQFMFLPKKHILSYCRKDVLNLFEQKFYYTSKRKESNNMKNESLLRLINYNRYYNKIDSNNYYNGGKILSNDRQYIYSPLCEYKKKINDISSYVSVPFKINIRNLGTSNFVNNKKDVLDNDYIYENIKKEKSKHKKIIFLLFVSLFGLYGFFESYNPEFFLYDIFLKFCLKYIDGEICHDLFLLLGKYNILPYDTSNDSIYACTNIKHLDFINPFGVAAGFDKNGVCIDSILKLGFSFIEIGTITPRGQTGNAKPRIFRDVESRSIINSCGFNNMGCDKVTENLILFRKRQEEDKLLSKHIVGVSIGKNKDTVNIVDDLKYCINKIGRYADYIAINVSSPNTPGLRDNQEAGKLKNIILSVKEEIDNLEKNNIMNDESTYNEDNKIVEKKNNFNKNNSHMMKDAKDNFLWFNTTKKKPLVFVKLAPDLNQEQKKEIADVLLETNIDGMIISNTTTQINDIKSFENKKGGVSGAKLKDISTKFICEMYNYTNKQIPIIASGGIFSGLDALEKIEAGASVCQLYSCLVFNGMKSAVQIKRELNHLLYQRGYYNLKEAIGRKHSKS

[15] = inhibition of PAO1 biofilm formation – strain PAO1, LB-PBS medium, absorbance 600 nm, primary screen (AID 1176); further: test concentration not given here; settings: P. aeruginosa PAO1 growth/biofilm, A600, 12 h; higher = more signal
[16] = growth modulation of vineyard yeast isolate – strain RM11-1a, OD600, basal, 24 h, primary screen (AID 1177);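 further: cultures grown under basal conditions with no added stressor; test concentration not given here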; settings: S. cerevisiae RM11-1a growth, OD600, 24 h; higher = more signal, called active from +8 up or from −8 down
[17] = growth of efflux-deficient E. coli DRC39 – strain DRC39, OD650, 24 h, E. coli filamentation inducers, primary screen (AID 1178);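 further: growth measured as culture turbidity by optical density at 650 nm; test concentration not given here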; settings: E. coli DRC39 acrAB, higher = more signal, called active from +8 up or from −8 down
[18] = growth of efflux-deficient E. coli DRC39 – strain DRC39, OD650, 48 h, E. coli filamentation inducers, primary screen (AID 1179);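 further: screen aims at cell division blockers that make cells filament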; settings: E. coli DRC39 delta-acrAB growth, higher = more signal, called active from +8 up or from −8 down
[19] = viability profiling in RPMI8226 myeloma cells – cell-based, resazurin fluorescence, basal, 24 h, PK04 Diversity Set, profiling panel (AID 1180); settings: higher = more signal;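 further: RPMI8826 multiple myeloma cell line at 5000 cells per well; test concentration not given here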
[20] = molecular target: E3 ubiquitin-protein ligase XIAP (Homo sapiens) (UniProt P98170); test: small molecules binding XIAP protein – biophysical, small-molecule microarray, fluorescence 635 nm, primary screen (AID 1181); settings: higher = more signal;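 further: score merges 667 nm emission and signal to noise over triplicate slides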
E3 ubiquitin-protein ligase XIAP (Homo sapiens), sequence (P98170 whole entry, looked up): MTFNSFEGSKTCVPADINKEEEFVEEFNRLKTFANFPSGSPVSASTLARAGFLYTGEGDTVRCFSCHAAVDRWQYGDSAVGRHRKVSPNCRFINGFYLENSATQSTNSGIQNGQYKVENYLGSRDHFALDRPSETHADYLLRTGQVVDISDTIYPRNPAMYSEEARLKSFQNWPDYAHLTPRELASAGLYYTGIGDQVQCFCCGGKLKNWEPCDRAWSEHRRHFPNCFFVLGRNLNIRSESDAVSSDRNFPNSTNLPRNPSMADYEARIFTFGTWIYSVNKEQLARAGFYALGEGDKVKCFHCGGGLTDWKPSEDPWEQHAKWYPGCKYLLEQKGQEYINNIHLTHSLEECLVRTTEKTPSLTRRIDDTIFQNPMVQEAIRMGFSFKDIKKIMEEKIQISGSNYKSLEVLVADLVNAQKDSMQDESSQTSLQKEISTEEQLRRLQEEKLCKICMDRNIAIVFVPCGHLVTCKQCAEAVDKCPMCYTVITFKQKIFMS

Row | Structure (SMILES) | z-score [1] | z-score [2] | z-score [3] | z-score [4] | z-score [5] | z-score [6] | z-score [7] | z-score [8] | z-score [9] | z-score [10] | z-score [11] | z-score [12] | z-score [13] | composite z-score [14] | z-score [15] | z-score [16] | z-score [17] | z-score [18] | z-score [19] | composite z-score [20]
1 | CC1=C2[C@@H](CCc3ccccc3)OB(O)C[C@@H]2[C@@H]2C(=O)N(Cc3ccccc3)C(=O)[C@@H]2C1 | -0.261 | -0.351 | -0.932 | -2.9 | -2.4 | -0.999 | -0.301 (inactive) | 0.49 | 0.821 | -0.17 (inactive) | -0.819 | -4.86 (inactive) | -0.249 (inactive) | -1.71 (inactive) | 0.118 (inactive) | -0.849 (inactive) | -0.204 (inactive) | -0.225 (inactive) | -0.26 | -0.193
2 | COc1ccc([Si](C)(C)[C@@H]2[C@@H](CC(=O)N3Cc4ccccc4C[C@H]3CO)O[C@]3(C(=O)N(Cc4ccc(N5C(=O)c6cccc7cccc5c67)cc4)c4ccccc43)[C@H]2C)cc1 | 0.396 | 0.885 | 0.355 | -2.78 | -0.705 | 1.15 | -0.0452 (inactive) | -0.0572 | 0.893 | -0.787 (inactive) | -0.542 | -0.551 (inactive) | -0.717 (inactive) | -2.41 (inactive) | 1 (inactive) | 1.15 (inactive) | 0.384 (inactive) | 0.403 (inactive) | -0.221 | -0.0773
3 | O=C1[C@H]2C=C(I)[C@H](C[C@@H]2OCCOCCO)[C@@]12CO2 | -0.461 | -1.03 | -0.773 | -0.582 | -0.537 | -1.77 | -0.473 (inactive) | -0.196 | -0.807 | 0.323 (inactive) | 0.0263 | -0.28 (inactive) | -0.448 (inactive) | 0.0832 (inactive) | 0.224 (inactive) | -0.145 (inactive) | -0.331 (inactive) | -0.175 (inactive) | -0.244 | -0.304
4 | Cc1ccc(N2C(=O)c3ccccc3[C@@H](C(=O)NCCCN(C)C)[C@@H]2c2ccc(CO)cc2)nc1 | -0.249 | 0.297 | 0.0355 | 0.817 | -0.71 | -0.685 | 0.208 (inactive) | -0.0886 | -0.241 | -0.0494 (inactive) | 0.258 | -0.957 (inactive) | -0.252 (inactive) | -0.746 (inactive) | -0.397 (inactive) | -0.64 (inactive) | -0.152 (inactive) | 0.327 (inactive) | 0.262 | -0.102
5 | CN(C)C(=O)[C@@]1(Cc2ccccc2)N=C(c2ccc(OCCCO)cc2)O[C@H]1c1ccccc1 | -0.518 | 0.208 | 0.64 | -0.918 | -3.24 | 0.285 | 0.708 (inactive) | -0.0484 | -0.303 | 1.18 (inactive) | 1.6 | -1.92 (inactive) | 0.857 (inactive) | -0.177 (inactive) | -0.345 (inactive) | 0.319 (inactive) | 0.0862 (inactive) | -0.146 (inactive) | 1.16 | -0.205
6 | C=C(/C(=C/C[C@H](OC(C)=O)c1ccc(CO)o1)c1cnc2ccccc2c1)C(C)C | -0.166 | 0.283 | -0.7 | -1.36 | -1.47 | -1.36 | -0.524 (inactive) | 0.867 | 0.246 | 0.643 (inactive) | 0.523 | -0.269 (inactive) | -0.575 (inactive) | -7.07 (inactive) | 0.898 (inactive) | 0.376 (inactive) | 0.307 (inactive) | -0.219 (inactive) | -0.659 | -0.0095
7 | NC(=O)NCC#Cc1ccc2c(c1)[C@]1(C(=O)N2)[C@H](c2ccccc2OCCO)N2[C@H](c3ccccc3)[C@H](c3ccccc3)OC(=O)[C@H]2[C@@H]1C(=O)NC[C@H](O)c1ccccc1 | 1.2 | 0.37 | -0.13 | 0.493 | 0.865 | -0.159 | 0.43 (inactive) | 0.208 | 0.359 | 0.635 (inactive) | 0.999 | -0.589 (inactive) | 1.62 (inactive) | -0.253 (inactive) | 0.601 (inactive) | 1.94 (inactive) | 1.22 (inactive) | 0.693 (inactive) | 0.462 | 0.254
8 | [N-]=[N+]=Nc1ccccc1C[C@@]1(C(=O)N2CCOCC2)N=C(c2ccc(OCCCO)cc2)O[C@@H]1c1ccccc1 | 0.239 | -0.231 | 1.01 | -1.92 | -2.57 | 1.02 | 0.752 (inactive) | -1.23 | -0.324 | -1.07 (inactive) | -0.339 | -1.76 (inactive) | -0.967 (inactive) | -0.132 (inactive) | 0.413 (inactive) | -0.0584 (inactive) | 0.37 (inactive) | -0.0378 (inactive) | -0.0984 | -0.09
9 | COCCCNC(=O)[C@@H]1c2ccccc2C(=O)N(C(C)C)[C@H]1c1ccc(CO)cc1 | 0.0112 | 0.534 | -0.244 | -0.288 | -0.0405 | -0.106 | -0.409 (inactive) | -0.0966 | 0.942 | 0.167 (inactive) | -0.388 | 0.214 (inactive) | 0.054 (inactive) | 0.367 (inactive) | 0.168 (inactive) | 1.03 (inactive) | 0.0099 (inactive) | -0.525 (inactive) | -0.0303 | -0.127
